Assay [1] can be described thus: modulation of C. elegans fzo-1 (AID 1259413).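 Also: fzo-1 mutant C. elegans worms in liquid wells.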 The settings on record: C. elegans fzo-1 modulator screen, mean read-out; stronger effect = higher value.
The target in assay [2] is Protein kinase 7 (PK7), Plasmodium falciparum 3D7 (PF3D7_0213400) (UniProt Q7YTF7). As to the kind of experiment: inhibition of Plasmodium PK7 catalytic activity – biochemical, TCAMS antimalarial set, Kinase-Glo luminescence (AID 1159587). Particulars: recombinant PfPK7, Kinase-Glo ATP depletion luminescence. A general note: In Kinase-Glo more light means more ATP remaining.

Assay [3] deals with Calcium-dependent protein kinase 4 (Plasmodium falciparum (isolate 3D7)) (UniProt Q8IBS5). As to the kind of experiment: PfCDPK4 kinase inhibitors, biochemical, TCAMS library (AID 1159588; cut-off not given, nearly all actives have IC50 up to about 0.91 µM). The settings on record: recombinant PfCDPK4, Kinase-Glo ATP depletion luminescence.
Assay [4] is described as follows: EMT-state selective cytotoxicity in co-culture – imaging, PC-3E GFP, TEM4-18 mCherry, primary screen (AID 1345086;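 active = compounds killing one labelled cell type while sparing the other, by normalised counts and ratio limits, not self-fluorescent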;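 also: cells exposed to compound for 72 h before imaging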;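 as to red/green cell ratio (normalised): normalised mesenchymal count divided by normalised epithelial count so high means epithelial killing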). The settings on record: PC-3E GFP / TEM4-18 mCherry co-culture, imaging cell counts, at 1 µM.
Assay [5] concerns Aerobactin synthetase IucA (Klebsiella pneumoniae). As to the kind of experiment: inhibition of K. pneumoniae IucA enzyme – biochemical, Tocris library, absorbance (AID 1345561).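 Also: 100% = enzyme without compound and 0% = no enzyme.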 Particulars: purified IucA enzyme assay, absorbance (OD) read-out; stronger effect = lower value;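 tested at 8 µM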.

For part of these data: Potency and affinity values are given separately. Active and inactive are the calls of the source. Unless noted, no rule for the calls is given here.

Calcium-dependent protein kinase 4 (Plasmodium falciparum (isolate 3D7)), sequence (Q8IBS5 whole entry, looked up): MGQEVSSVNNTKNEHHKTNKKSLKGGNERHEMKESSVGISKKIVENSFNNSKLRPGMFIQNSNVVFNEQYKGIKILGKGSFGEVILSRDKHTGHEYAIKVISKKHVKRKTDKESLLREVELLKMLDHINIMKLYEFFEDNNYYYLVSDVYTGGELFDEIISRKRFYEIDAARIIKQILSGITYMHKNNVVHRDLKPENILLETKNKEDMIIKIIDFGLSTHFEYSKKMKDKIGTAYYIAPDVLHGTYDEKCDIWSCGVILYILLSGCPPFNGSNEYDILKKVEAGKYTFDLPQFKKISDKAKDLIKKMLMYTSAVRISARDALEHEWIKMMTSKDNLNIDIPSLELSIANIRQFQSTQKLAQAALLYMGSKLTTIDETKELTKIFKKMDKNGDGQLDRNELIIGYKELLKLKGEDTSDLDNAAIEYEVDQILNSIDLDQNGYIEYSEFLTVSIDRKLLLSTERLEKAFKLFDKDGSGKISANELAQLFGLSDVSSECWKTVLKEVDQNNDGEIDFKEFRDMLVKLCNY
Protein kinase 7 (PK7), Plasmodium falciparum 3D7 (PF3D7_0213400), sequence (Q7YTF7 1-343): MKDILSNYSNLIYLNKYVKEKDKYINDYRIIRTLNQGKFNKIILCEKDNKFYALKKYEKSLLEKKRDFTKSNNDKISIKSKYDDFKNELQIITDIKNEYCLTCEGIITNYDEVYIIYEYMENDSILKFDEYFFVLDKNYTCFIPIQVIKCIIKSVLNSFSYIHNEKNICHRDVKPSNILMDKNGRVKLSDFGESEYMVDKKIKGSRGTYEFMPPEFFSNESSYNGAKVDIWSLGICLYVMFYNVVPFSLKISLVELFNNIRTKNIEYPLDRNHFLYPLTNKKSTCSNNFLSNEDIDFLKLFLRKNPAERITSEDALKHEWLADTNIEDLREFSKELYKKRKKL

As to `NC(N)=Nc1nc(CSCC/C(N)=N/S(N)(=O)=O)cs1`, in assay [1], the mean signal is 276 (inactive). On to `Cc1nc(N)nc(N)c1-c1ccc(Cl)c(Cl)c1`, for which the outcome in assay [2] and in assay [3] was inactive.

For the compound `CC1(C)S[C@@H]2[C@H](N=CN3CCCCCC3)C(=O)N2[C@H]1C(=O)O`, in assay [1], the mean signal is 245 (inactive). Take `O=C1[C@H]2CCCC[C@H]2C(=O)N1CCCCN1CCN(c2nsc3ccccc23)CC1`: the mean signal in assay [1] is 254 (inactive). Take `O=C(Nc1cccc(C2=NCCN2)c1)Nc1cccc(C2=NCCN2)c1`: the outcome in assay [2] and in assay [3] was inactive.

`CCOc1ccc2nc3cc(N)ccc3c(N)c2c1`: the outcome in assay [2] and in assay [3] was inactive. Moreover, in assay [4] (actives lie on both sides, counts scaled to control wells, 1 = unselective), the red/green cell ratio (normalised) is 1.04 (inactive). In addition, the normalised cell number in assay [4] (measured here: epithelial PC-3E GFP cell survival) came to 0.62; in assay [4] (measured here: mesenchymal TEM4-18 mCherry cell survival) it was 0.65. One may read the remaining activity as the signal under treatment as a percentage of the control signal. For the compound `COc1cc2c(cc1OC)-c1cc(=Nc3c(C)cc(C)cc3C)n(C)c(=O)n1CC2`, the result in assay [2] and in assay [3] was inactive. In addition, the remaining activity in assay [5] was 110% (inactive). On to `CC(C)(C)C(O)/C=C/c1ccc2c(c1)OCO2` (configuration not stated), for which the mean signal in assay [1] was 280 (inactive). Same read-out and setting: in the case of `OCc1cccnc1` it was 224 (inactive); in that of `CNCC(O)c1ccc(O)c(O)c1` (configuration not stated), 245 (inactive). The same measure, in the same setting: in the case of `COC(=O)CCc1ccc(OCC(O)CNC(C)C)cc1` (configuration not stated) it was 266 (inactive); in that of `O=C1c2cccc3c2[C@H](CCC3)CN1[C@@H]1CN2CCC1CC2`, 244 (inactive).

Turning to `NCC1CCC(C(=O)Oc2ccc(CCC(=O)O)cc2)CC1` (configuration not stated), in assay [1], the mean signal was 243 (inactive). `CCCCCCCC/C=C\CCCCCCCC(=O)NCc1ccc(O)c(OC)c1`: the outcome in assay [2] and in assay [3] was inactive. Besides, in assay [5], the remaining activity was 100% (inactive).

`Nc1c2c(nc3c1CCC3)CCCC2`: in assay [1], the mean signal was 275 (inactive). Still for that read-out and setting: in the case of `C[C@H](NC(CCc1ccccc1)C(=O)O)C(=O)N1CCC[C@H]1C(=O)O` (some centres not stated) it was 226 (inactive); in that of `CO[C@H]1C=CO[C@@]2(C)Oc3c(C)c(O)c4c(O)c(c(/C=N/N5CCN(C)CC5)c(O)c4c3C2=O)NC(=O)/C(C)=C\C=C[C@H](C)[C@H](O)[C@@H](C)[C@@H](O)[C@@H](C)[C@H](OC(C)=O)[C@@H]1C`, 243 (inactive).

The values above are taken from PubChem BioAssay.
